A selection: hits, their analogues and other compounds. The true share with any hit is near 10%.
3T3 cytotox = Cytotoxic Profiling in NIH 3T3 Cell Line of Diverse Libraries Using Quantitative High-Throughput Screening. 4.3% of 94,000 active. AID 1345082, 2018. NIH 3T3 viability, CellTiter-Glo ATP luminescence, 48-72 h. Potency, µM (doses to about 96.7 µM), for inactives: top-dose activity change, negative = cytotoxicity, hits mostly inhibitors; further: nearly all actives have a fitted effect of over 55% in size
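Cytotoxicity was measured by CellTiter-Glo ATP luminescence after 48 or 72 h compound exposure at 37 °C. Mouse NIH 3T3 fibroblasts were seeded at 400 cells/well and dosed by 23 nL pin transfer.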
HEK293 tox = Cytotoxic Profiling in HEK 293 Cell Line of Diverse Libraries Using Quantitative High-Throughput Screening. HEK 293 viability, ATP luminescence (CellTiter-Glo), 48-72 h. Potency, µM (highest dose often 115 µM), without a hit: top-dose activity change, negative = cytotoxicity, most hits filed as inhibitors. 6.6% of 94,000 active. AID 1345083, 2018; further: nearly all actives have a fitted effect of over 60% in size
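Pintool-delivered compounds were incubated with HEK 293 cells (250 cells/well) at 37 degree Celsius for 48 or 72 hr. ATP-dependent luminescence (CellTiter-Glo) then reported remaining viable cells.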
NPR1 antag = Natriuretic polypeptide receptor (hNpr1) antagonism - Primary qHTS; HEK293 hNpr1 GloSensor cGMP, ANP-stimulated luminescence; 1.6% of 76,000 active; Atrial natriuretic peptide receptor 1 (Homo sapiens), P16066; Potency, µM (doses to about 46.3 µM), without a hit: top-dose activity change, negative = inhibition, usual class: inhibitors; AID 1347048, 2019; calls by dose curve; further: nearly all actives have a fitted effect of over 60% in size
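HEK293 cells stably expressing human Npr1 and cGMP GloSensor pGS-40F, loaded 2 h with 2% GloSensor reagent, given compound 30 min at room temperature. Luminescence read before and 20 min after 0.1 nM hNppA.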
GPT2 inhibitor = Primary qHTS assay for inhibitors of Glutamate pyruvate transaminase 2 (GPT2); Potency, µM (highest dose often 57.7 µM), inactives show at the top dose activity change, negative = inhibition, hits mostly inhibitors; Alanine aminotransferase 2 (Homo sapiens), Q8TD30; 0.25% of 100,000 active; Recombinant GPT2, coupled pyruvate oxidase/HRP Amplex Red fluorescence; AID 1671188, 2021; further: nearly all actives have a fitted effect of over 60% in size
Target sequence (Q8TD30 whole entry, looked up): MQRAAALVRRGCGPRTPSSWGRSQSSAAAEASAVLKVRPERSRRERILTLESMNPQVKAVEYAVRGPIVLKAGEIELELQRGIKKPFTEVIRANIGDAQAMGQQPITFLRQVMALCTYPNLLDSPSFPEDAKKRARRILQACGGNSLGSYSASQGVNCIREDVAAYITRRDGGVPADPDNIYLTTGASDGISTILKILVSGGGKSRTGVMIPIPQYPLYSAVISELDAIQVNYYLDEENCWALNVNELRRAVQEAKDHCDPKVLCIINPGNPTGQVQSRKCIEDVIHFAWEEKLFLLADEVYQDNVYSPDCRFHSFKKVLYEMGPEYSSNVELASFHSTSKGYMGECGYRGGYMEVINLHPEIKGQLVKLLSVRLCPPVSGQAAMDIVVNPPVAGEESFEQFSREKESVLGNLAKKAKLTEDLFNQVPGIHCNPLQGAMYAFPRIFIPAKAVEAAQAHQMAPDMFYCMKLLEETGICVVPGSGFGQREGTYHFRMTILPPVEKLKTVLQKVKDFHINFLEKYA
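Fluorescence read-out: pyruvate from GPT2 turnover coupled to pyruvate oxidase, HRP and Amplex Red (0.2mM ThPP, 0.2U/mL PO and HRP, 50uM Amplex final). Substrates 250uM a-KG, 2mM L-alanine; enzyme 10ng/uL; 30 min RT.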
FLuc inh = Firefly luciferase inhibition profiling of diverse chemical library using quantitative high-throughput screening | Luciferin 4-monooxygenase (Photinus pyralis), P08659 | purified P. pyralis luciferase, luminescence, biochemical | Potency, µM (top dose mostly 115 µM), hits mostly inhibitors | 2.5% of 76,000 active | AID 1347043, 2019; further: nearly all actives have a fitted effect of over 65% in size
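Cell-free enzyme assay, 10nM P. pyralis luciferase, luciferin and ATP each at 10uM. Inhibition profiled over a 6-point titration, read as luminescence.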
* = called active by the depositor; i = inactive; ? = inconclusive; / = no result given; ! = a repeat was not active; [ ] = remark or other dose. Unless noted, the call rests on the fitted dose curve; in most records, active means well fitted curve in the direction sought with a large enough effect; inconclusive means small, poorly fitted or top-dose-only effect, or another doubt; inactive means no such curve, though single readings can be large; an effect the other way counts as inactive or inconclusive. On the % scale 0 is the no-effect control and ±100 the full control effect; potency means the concentration at half of the fitted maximal effect.

SMILES	3T3 cytotox	HEK293 tox	NPR1 antag	GPT2 inhibitor	FLuc inh
Cc1noc(C)c1Cc1ccc(C(=O)N2CCC(C)(c3noc(-c4ccccn4)n3)CC2)o1	?	44.7µM*	-29.6%	i	i
Cc1ccc2c(c1)N1C(=O)OC[C@@H]1CCN(C)C2	i	3.5%[230 µM]	0.4%[70.6 µM]	-4.8%[88.5 µM]	i
COc1ccccc1OCCNC(=O)[C@H]1CCC[C@H]1NC(=O)c1cnc(C)cn1	i	i	5.4%	-8.9%	i
O=C(CN1C(=O)COc2ccc(C(=O)COc3ccc(Cl)cc3F)cc21)NC1CCCCC1	?	28.2µM*	3.2%	4.7%	i
Cc1ccccc1-c1nccc2c(=O)cc(N(C)C3CCOCC3)oc12	25.1µM*	-25.5%[172 µM]	-3.7%[70.6 µM]	-13.3%[88.5 µM]	i
COC[C@@H]1CN(Cc2cccc(OC)c2OC)C[C@H]1c1ccncc1	?	39.8µM*	-17.2%	i	i
Cn1cnc(C(=O)N2CCCCCCn3c(nnc3-c3ccc(F)cc3)CC2)c1	-21.2%	0.8%	-4.5%	i	i
CC(C)OC(=O)N1CCC(COc2ccc3c(cnn3CCC(=O)O)c2)CC1	28.2µM*	-32.4%[172 µM]	0.3%[70.6 µM]	i	?
Cc1nc2c(c(-c3ccc(O)cc3)n1)CN(C(=O)C1CCCC1)CC2	?	39.8µM*	7.3%	-4.5%	i
CN(Cc1cccc2cnccc12)C(=O)COc1ccc(Cl)cc1Cl	?	44.7µM*	?	-28.5%	i
CCCS(=O)(=O)N1CCC(Oc2ccc(-c3noc(-c4ccccc4)n3)cc2)C1 (centres undefined)	?	?	-14.9%	i	?
C[C@@H]1CN(C(=O)C2(N3C[C@@H](C)O[C@@H](C)C3)Cc3ccccc3C2)C[C@H](C)O1	3.3%	-21.8%	3.7%	i	i
CCN(CC)Cc1nc(C2(O)CCN(Cc3ccccc3C(F)(F)F)CC2)cs1	?	89.1µM*	8.3%[70.6 µM]	-19.4%[88.5 µM]	i
O=C(NCCc1ccc(Cl)cc1)c1nc2sccn2c1Br	-14.6%	-20.8%	16.0%	i	17.8µM*
Cc1ccc([S+](=O)([O-])N2CCN(c3nccc(Nc4ccccc4F)n3)CC2)cc1	?	31.6µM*	/	i	/
Cc1cc(N2CCC(NCc3nc[nH]c3C)CC2)nc(-c2ccccc2O)n1	35.5µM*	?	-2.1%	i	i
CC(C)(C)c1ccc(NC(=O)O[C@@H]2CO[C@H]3[C@@H]2OC[C@@H]3Nc2nccc(-c3ccc(-c4ccccc4)cc3)n2)cc1	39.8µM*	28.2µM*	0.4%	1.1%	i
COc1ccc(CN2C(=O)[C@@H]3C[C@@H](CN3Cc3ccccc3C)Oc3ccccc32)cc1	?	70.8µM*	-30.1%[70.6 µM]	-3.5%[88.5 µM]	i
c1csc(CN2CCC(Oc3ccccc3-c3nc(-c4cnccn4)no3)C2)c1 (centres undefined)	?	?	-13.3%	2.9%	i
CCNC(=O)N(C1CC1)C1CCOC2(CCN(C(=O)Cc3ccsc3)CC2)C1 (centres undefined)	?	0.1%	/	i	/
COc1ccc(-c2cc(C(=O)NCc3c(C)cc(C)[nH]c3=O)c3c(c2)N(C(C)C)CCO3)cc1	?	28.2µM*	-5.4%	-13.3%	i
Cc1ccc(Nc2ccnc(N3CCCN(C(=O)NC4CCCC4)C3)n2)cc1	25.1µM*	15.8µM*	/	i	/
Cc1cccc(N(C)C(=O)CN2C(=O)NC3(CCOCC3)C2=O)c1	1.4%	-0.4%	1.7%	i	i
O=c1c2nc(-c3cccc(O)c3)ccc2ncn1Cc1ccccn1	20µM*	-19.5%[172 µM]	-2.1%[70.6 µM]	-4.7%[88.5 µM]	i
O=C(NCCc1ccccc1)c1cn2cc(-c3ccc(C(F)(F)F)cc3)sc2n1	-12.0%	-4.2%	/	-8.2%	/
SMILES	3T3 cytotox	HEK293 tox	NPR1 antag	GPT2 inhibitor	FLuc inh
FC(F)(F)c1ccc(-c2cnc([C@@H]3COCCN3Cc3ccncc3)[nH]2)cc1	-25.2%[138 µM]	?	-10.0%[70.6 µM]	i	i
COc1ccc(-c2cn3c(n2)CO[C@@H](CNC(=O)C2CCCC2)C3)cc1	-5.7%[138 µM]	-16.5%[172 µM]	-4.1%[70.6 µM]	-3.5%[88.5 µM]	28.2µM*
CC(=O)NC[C@@H]1C=C(C)[C@H](Cc2nc3ccccc3[nH]2)C[C@H]1C(C)C	?	?	-21.0%[70.6 µM]	i	i
COc1ccc(-c2cc(N3CCN(C(=O)c4cc(F)ccc4Cl)CC3)n[nH]2)cc1	?	?	-6.1%	i	i
COc1ccc(-c2cc(-c3cccc(C(N)=O)c3)cn3cncc23)cc1	39.8µM*	?	-15.5%[70.6 µM]	-16.7%[88.5 µM]	i
COc1cc(F)ccc1-c1nccc2c(=O)cc(N(C)C3CCOCC3)oc12	?	-31.7%[172 µM]	6.2%[70.6 µM]	3.0%[88.5 µM]	i
Cc1cc(C(F)(F)F)n(-c2nc(C(=O)N3CCOCC(O)C3)cs2)n1 (centres undefined)	-3.2%	2.6%	-2.6%	?	i
Cc1ccc(C(=O)N[C@H]2CO[C@H]3[C@@H]2OC[C@@H]3Nc2nccc(-c3cccc(F)c3)n2)cc1	-30.3%[174 µM]	-17.6%[172 µM]	2.7%[70.6 µM]	-9.5%[88.5 µM]	i
CCOc1ccc2c(n1)CCN(C(=O)C1CCCC1)C2	i	5.1%	3.5%	i	i
Cc1ccc(Nc2ccnc(N3CCC(NC(=O)c4cccc(Cl)c4)CC3)n2)cc1	39.8µM*	?	/	i	/
C[C@@H]1O[C@@H](O[C@H]2[C@H](OC(=O)[C@]34CCC(C)(C)C[C@H]3C3=CCC5[C@@]6(C)C[C@H](O)[C@H](O[C@@H]7O[C@H](CO)[C@@H](O)[C@H](O)[C@H]7O)[C@](CO)(C(=O)O)C6CC[C@@]5(C)[C@]3(C)C[C@H]4O)OC[C@H](O)[C@@H]2O)[C@H](O)[C@H](O)[C@H]1O[C@@H]1OC[C@@H](O)[C@H](O[C@@H]2OC[C@](O)(CO)[C@H]2O)[C@H]1O (some centres undefined)	/	/	/	i[11.5 µM]	/
Cc1ccccc1NC(=O)N1CCC(CCNC(=O)c2ccco2)CC1	i	18.9%	4.1%	i	i
O=C1CC2CCN(C(=O)c3ccc4c(c3)OC(F)(F)O4)CC2CCN1 (centres undefined)	i	i	/	i	/
CN(Cc1ccccc1)C(=O)C[C@@H]1CCNC[C@@H]1Cc1cc(CC2CCCCC2)on1	44.7µM*	28.2µM*	?	-2.4%[88.5 µM]	i
O=C1c2cnc(-c3ccsc3)nc2OCCN1c1cccc(C(F)(F)F)c1	112µM*	100µM*	?	-20.2%[88.5 µM]	63.1µM*
COC(=O)CNC(=O)C1CCCN(Cc2cccc(-c3cccs3)c2)C1 (centres undefined)	?	-10.8%	/	i	/
O=C(Nc1ccccc1)c1ccc(-c2cccc3c2CCNC3)o1	44.7µM*	?	-23.9%	-15.6%	i
COCCN1C(=O)c2ccccc2C(C(=O)Nc2nc3ccccc3s2)C12CCCCC2 (centres undefined)	44.7µM*	?	-16.4%	i	?

High-throughput results: PubChem BioAssay, National Center for Advancing Translational Sciences (NCATS)
